# Compound activity as filed in PubChem.
# S1P3 antag – antagonists of human S1P3 receptor; Q99500; CHO S1P3 NFAT-BLA reporter, FRET fluorescence, antagonist mode; inhibition, % at 4.98 µM; hit rate 0.27% among 170,000; AID 485;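 active means inhibition above the plate cutoff, the mean inhibition of test wells on that plate plus 3 SD, cut at about 28% in these data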;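 further: cells challenged with S1P at its EC80 of 0.8 µM; blue over green emission ratio from cleaved BLA substrate after 4 h stimulation; 0% = S1P-stimulated wells and 100% = unstimulated DMSO-only wells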
# S1P4 antagonist – human S1P4 receptor antagonism; O95977; S1P4-expressing cells, antagonist mode, reporter read-out; inhibition, % at 4.98 µM; hit rate 0.26% among 220,000; AID 1510; in the data active means inhibition above about 29%;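 further: 0% = wells stimulated with agonist and 100% = vehicle wells without agonist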
# Target sequence (O95977 whole entry, looked up): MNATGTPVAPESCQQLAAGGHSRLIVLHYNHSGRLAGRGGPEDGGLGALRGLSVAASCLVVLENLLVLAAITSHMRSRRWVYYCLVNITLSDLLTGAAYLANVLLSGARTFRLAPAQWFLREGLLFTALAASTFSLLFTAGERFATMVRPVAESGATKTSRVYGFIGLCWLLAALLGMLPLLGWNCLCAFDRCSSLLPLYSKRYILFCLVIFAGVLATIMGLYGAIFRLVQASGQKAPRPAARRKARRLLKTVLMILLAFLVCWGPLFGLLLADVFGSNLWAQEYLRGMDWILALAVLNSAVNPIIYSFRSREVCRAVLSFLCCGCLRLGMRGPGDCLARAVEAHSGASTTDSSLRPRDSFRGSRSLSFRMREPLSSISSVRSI
# S1P4 agonist – activates the human S1P4 receptor | O95977 | S1P4-expressing cell line, agonist reporter assay | activation, % at 4.98 µM | hit rate 0.35% among 220,000 | AID 1509; in the data active means activation above about 11%;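 further: 0% = DMSO vehicle and 100% = reference agonist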
# RAM inhibit – yeast RAM network inhibition; S. cerevisiae dse1pr::URA3 reporter, 5-FOA growth OD615, 2 d; analog-sensitive cbk1-as2 kinase mutant strain; inhibition, % at 50 µM; hit rate 1.8% among 190,000; AID 868;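 active means inhibition above a set limit, 3 SD over mean compound inhibition, cut at about 8.4% in these data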;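 further: 0% = DMSO-only wells with no growth and 100% = 10 µM 1-NA-PP1 full growth; inhibition rescues growth on 5-FOA so higher OD means more RAM inhibition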
# KCC2 mod – modulates chloride dependent transport by human KCC2; hit rate 2.2% among 190,000; AID 1456; B-score of Tl+ flux slope (higher = more flux/activation; lower = inhibition) at 10 µM; Q9H2X9; KCC2 cells, thallium flux FluoZin-2 fluorescence;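 active means thallium flux slope and its plate-corrected score both differing from the plate sample mean at a set confidence after two filtering rounds, in either direction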;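 further: slope of fluorescence scaled to starting intensity during 10 to 20 s after thallium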
# ROMK mod – modulates human ROMK potassium channel activity; P48048; Tet-inducible ROMK, thallium flux fluorescence; actives lie on both sides; B-score at 10 µM; hit rate 2% among 130,000; AID 1918;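 active means signal ratio slope over the read window, or its plate-corrected B-score, at least 3 SD from the plate mean, either direction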;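 further: B-score of the F/F0 ratio slope over 7 to 12 s after thallium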
# ROMK hit retest – confirmation of human ROMK potassium channel modulators; shares compounds with ROMK mod; ROMK thallium flux, fluorescence ratio; hits give low values; normalized thallium flux (F/F0 slope) at 10 µM; hit rate 54% among 3,000; AID 1917;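 active means Flux at 10 µM at least 3 SD below or above vehicle control mean in one or both replicates; inconclusive means no clear call, values can overlap the other calls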
# Active calls of the source: *; ? = inconclusive; · = no result given. Rows were chosen to be rich in hits. Some 5.1% of all compounds tested hit in one or more screens of this group.
SMILES,S1P3 antag,S1P4 antagonist,S1P4 agonist,RAM inhibit,KCC2 mod,ROMK mod,ROMK hit retest
COc1ccc(CCNC(=O)CN2CCC(C(N)=O)CC2)cc1,-8,-16,1,2,·,·,0.087
Cn1c(O)c(C=Nc2ccc(Br)cc2)sc1=O,-4,-1,0,3,0.41,0.55,·
CCCCC(=O)NC(=S)NNC(=O)CCc1ccccc1,-13,-8,1,·,6.9,·,·
CCNc1ccc(Br)cc(C(=O)/C=C/c2ccc(Cl)cc2Cl)c1=O,·,-5,-1,4,0.69,·,·
O=C(CCN1C(=O)c2ccc([N+](=O)[O-])cc2C1=O)Nc1ccccc1C(=O)O,-17,-10,1,·,0.044,·,·
COc1ccccc1-c1cc(C(F)(F)F)nc(S(=O)(=O)CCCC(=O)N2CCOCC2)n1,-28,9,-3,1,·,-3.4*,?
CCn1c(SCC(=O)Nc2nccc(C)n2)nc2ccccc21,-6,-6,0,·,0.0047,·,·
Oc1ccccc1N=Cc1c(O)ccc2ccccc12,-2,22,-2,·,-0.59,·,0.045*
Cc1cc(C(=O)CN2C(=O)NC(C)(c3cccc(Br)c3)C2=O)c(C)n1Cc1ccco1 (stereo not given),4,-2,3,3,0.64,·,?
CCSc1nc2sc3c(c2c2nnc(SCC(=O)NCc4ccco4)n12)CCCC3,·,3,-3,·,-1.7,0.83,0.082
Cc1ccc(NC(=O)COC(=O)CCc2ccc(S(=O)(=O)N3CCOCC3)cc2)c(C)c1,-2,-17,1,3,0.69,0.57,·
O=C(Nc1ccc(F)cc1)C(=O)C1C(=O)Nc2ccccc21 (stereo not given),3,5,1,·,2.4,·,·
Cc1ccccc1C(=O)NC1CCN(C(=O)N(c2ccccc2)c2ccccc2)CC1,·,-4,-1,1,0.64,·,·
COc1ccc2[nH]c(=O)c(CN(CC3CCCO3)C(=O)Nc3ccc(F)cc3)cc2c1 (stereo not given),1,-19,1,6,-1.2,·,0.061*
CCCCCCCCOC(=O)C[N+](C)(C)C/C=C(/C)Cl,-3,-18,0,1,-0.081,-1.8,·
COc1ccc(CN(C2CCCCC2C)S(=O)(=O)c2ccc(S(=O)(=O)N(C)C)cc2)cc1OC (stereo not given),11,2,-2,7,0.96,·,0.077
COc1ccc2[nH]c(=O)c(CN(C(=O)NC3CCCCC3)C3CCCC3)cc2c1,-30,-19,2,1,·,-2.8*,0.072
NC1=CC(=O)c2cccc3cccc1c23,-23,-9,-3,·,·,-3.8*,0.051*
NC(=O)c1cc(-c2ccccc2)nc(Oc2ccccc2)n1,·,12,0,0,0.04,-3.6*,0.077
Cc1ccc2cc(CCNC(=O)c3ccc(C)c([N+](=O)[O-])c3)c(=O)[nH]c2c1,0,-12,2,5,-2,0.19,·
CCN(CC)C(=O)CSC(Nc1ccc(F)cc1)=C(C#N)C#N,1,-6,1,·,-0.025,·,0.059*
O=C1N(Cc2cccc(Cl)c2)C[C@@H]2C[C@@H](c3cccc4cccnc34)N3CCC[C@@]123,-23,-13,-2,0,-1,-1.8,·
CC1=NOC(=O)/C1=C\c1ccc(-c2cc(Cl)ccc2Cl)o1,·,4,-2,3,0.81,-3.7*,?
COc1ccc(C(CC(=O)c2ccccc2)CC(=O)c2ccccc2)cc1OC,-13,-14,0,8,0.49,-0.61,·
CCCc1nnc(N2C(=O)c3cccc4cccc(c34)C2=O)s1,·,-14,1,1,·,2.3*,0.08
SMILES,S1P3 antag,S1P4 antagonist,S1P4 agonist,RAM inhibit,KCC2 mod,ROMK mod,ROMK hit retest
O=C(O)CCC(NC(=O)C1CCCN1C(=O)OCc1ccccc1)C(=O)O (stereo not given),-11,-8,2,1,0.37,1.5*,0.084
CC(NC(=O)CCCN1C(=O)c2ccccc2C1=O)c1ccc2c(c1)CCCC2 (stereo not given),·,11,1,2,-2.2,0.54,·
CCCn1c(=S)[nH]c2cc(C(=O)N3CCCC(C(=O)OCC)C3)ccc2c1=O (stereo not given),·,2,2,1,·,-3.2*,0.06*
O=C(c1ccccc1SCc1ccccc1)N1CCCCCC1,-3,-14,0,0,-2.6,-0.038,·
Cc1ccc(/C=C/C(=O)O)cc1S(=O)(=O)NCc1ccco1,5,-13,0,-1,1.5,0.25,·
CC(=O)CSc1nc2cc3c(cc2cc1C#N)OCCO3,-19,-4,-1,1,-1.2,-3.3*,0.054*
O=C(NNc1cccc(Cl)c1)c1cccnc1Oc1ccccc1,-5,16,1,·,-0.34,·,·
COc1ccc(OC)c(NC=C2C(=O)OC(C)(C)OC2=O)c1,-14,-8,0,2,0.0037,·,·
CN(C)CCNS(=O)(=O)c1ccc(N2CCN(c3ccc(F)cc3)CC2)c([N+](=O)[O-])c1,2,-7,-1,0,-2,-4*,0.064*
Cc1cc(C)n2c(=O)c3ccc(Cl)cc3nc2c1C#N,-15,-3,0,0,-1.3,2.5,·
COc1ccc(CN(C)C2CCCCC2)c(C)c1C,·,-6,0,0,2.4,-4*,0.068*
CC(C)(C)n1nnnc1C(c1ccc(Cl)cc1)N1CCCc2ccccc21 (stereo not given),·,-11,0,3,-0.15,·,·
O=C(CN(C1CCCCC1)S(=O)(=O)c1ccc(F)cc1)Nc1ccc2c(c1)OCO2,·,16,0,2,1.1,-3.3*,0.064*
COc1cc([N+](=O)[O-])ccc1N/C=C/C(=O)c1cccs1,·,2,0,4,-1.2,·,0.053*
Cc1nc(CCNC(=O)c2cc(COc3ccc(F)cc3Cl)on2)sc1C,8,-4,1,·,-4,·,·
Clc1ccc(CN2C3=NCCCN3c3ccccc32)cc1Cl,0,1,3,0,-1.8,-2.8,·
Cc1ccc(-n2cc(CN3CCC(CO)(Cc4ccccc4)CC3)cn2)cc1,-3,-9,0,0,-1.8,-5.2*,0.059*
CSc1nccc(-c2nn(-c3ccc(C)cc3)ccc2=O)n1,·,-11,4,1,·,4.4*,0.093
C(=N\Nc1nc2ccccc2[nH]1)/c1ccccc1,5,21,1,2,-0.15,-0.37,·
CCCC1(C(=O)OC)NC(c2cccc(F)c2)C2C(=O)N(CC)C(=O)C21 (stereo not given),-29,-15,0,3,1.6,·,0.071
